# In PubChem BioAssay:
# Tested on: Inhibin beta A chain (activin A)
# Test: INHBA (activin A) binders on microarrays, primary screen, biochemical, small-molecule microarray, 635 nm fluorescence scan (AID 1107);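 further: mouse activin A protein probed at 4.33 µg/mL on printed slides; score merges bound-protein fluorescence near 667 nm with spot signal-to-noise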
# Details: small-molecule microarray binding, higher = more signal
row,SMILES,composite z-score
1,C=C[C@@H](O)[C@H]1CC(c2ccccc2)=NO1,0.614
2,COC(=O)[C@]1(Cc2ccccc2CN=[N+]=[N-])N=C(c2ccc(OCCCO)cc2)O[C@@H]1c1ccccc1CN=[N+]=[N-],0.721
3,O=C1C2C=CC(C(O)c3cccc4ccccc34)N(Nc3ccccc3)C2C(=O)N1c1ccccc1 (stereo not given),1.15
4,O=C(O)[C@@]1(Cc2ccccc2)COC(c2ccc(OCCCO)cc2)=N1,0.53
5,O=C1c2ccccc2[C@](Cc2ccccc2I)(C(=O)NC2CC2)[C@H](c2ccc(CO)cc2)N1Cc1ccccc1Cl,1.02
6,O=C(NCc1ccccc1)[C@]1(Cc2ccccc2)N=C(c2ccc(OCCCO)cc2)O[C@@H]1c1ccccc1,0.672
7,COCCCNC(=O)[C@@H]1c2ccccc2C(=O)N(Cc2cc(F)cc(C(F)(F)F)c2)[C@H]1c1ccc(CO)cc1,-0.104
8,COC(=O)[C@@]1(Cc2ccc(OC)cc2)[C@H]2c3cc(C(=O)N4CCCC4)n(CCF)c3C[C@H]2CN1C(=O)c1ccccc1,0.823
9,Cc1ccc(C(C)CC(O)C2C=CC3C(=O)N(Cc4ccccc4)C(=O)C3N2n2cnnc2)o1 (stereo not given),1.09
10,CN1C(=O)C2C=CC(C(O)c3cccc4ccccc34)N(NC(=O)OC(C)(C)C)C2C1=O (stereo not given),0.844
11,O=C1N(Cc2ccccc2)c2ccccc2[C@H]2OC(c3ccc(OCCCO)cc3)=N[C@@]12CCS(=O)(=O)c1ccccc1,0.808
12,COC(=O)[C@@]1(Cc2ccccc2)[C@H]2c3cc(C(=O)N4CCCC4)n(Cc4ccccc4)c3C[C@H]2CN1C(=O)c1ccccc1,0.675
13,CCOC(=O)C[C@H]1[C@H](OC(=O)c2ccccc2-c2ccccc2)[C@@H](NC(=O)c2ccccc2)c2cc(OCCCO)ccc2N1C(=O)Cc1ccc(OC)cc1,0.264
14,COc1ccccc1CN1C(=O)c2ccccc2[C@@H](C(=O)NCC(C)C)[C@@H]1c1ccc(CO)cc1,0.002
15,COC(=O)C(CC#Cc1ccc2c(c1)[C@]1(C(=O)N2)[C@H](c2ccc(O)cc2)N2[C@H](c3ccccc3)[C@H](c3ccccc3)OC(=O)[C@H]2[C@@H]1C(N)=O)C(=O)OC,-0.611
16,CCCC[C@@H](O)C1=C(COc2ccccc2)Cn2c(=O)n(-c3ccccc3)c(=O)n2[C@H]1CO,0.606
17,NC(=O)[C@H]1[C@@H]2C(=O)O[C@@H](c3ccccc3)[C@@H](c3ccccc3)N2[C@@H](c2ccc(O)cc2)[C@]12C(=O)Nc1ccc(C#CC3(O)CCCCCC3)cc12,0.593
18,CCCN1C(=O)[C@@]2(Cc3ccccc3)N=C(c3ccc(OCCCO)cc3)O[C@H]2c2ccccc21,1.14

row,SMILES,composite z-score
1,COC(=O)[C@@]1(Cc2ccc(OC)cc2)[C@H]2c3cc(C(=O)N4CCCC4)n(CCc4ccc(O)c(OC)c4)c3C[C@H]2CN1C(=O)c1ccccc1,1.04
2,COCCOC(=O)N1C(=O)[C@@]2(c3cc(C#Cc4ccc(OC)cc4)ccc31)[C@H](C(=O)N1CCc3cc(OC)c(OC)cc3C1)[C@H]1C(=O)O[C@H](c3ccccc3)[C@H](c3ccccc3)N1[C@@H]2c1ccc(OCCO)cc1,0.115
3,C[N+](C)(C)CCCCCCNC(=O)[C@@H]1C[C@@H]2C(=O)NCC(=O)N2[C@@H]1c1ccc(O)cc1,0.277
4,COCCCNC(=O)[C@]1(CCS(=O)(=O)c2ccccc2)N=C(c2ccc(OCCCO)cc2)O[C@@H]1c1ccccc1,0.455
5,C[C@@]1([C@@H](NC(=O)c2cccs2)c2ccc(-c3ccccc3)cc2)C[C@H]1C1CCCCC1,1.49
6,COc1cccc(C[C@H]2C[C@@H](CO[Si](C(C)C)(C(C)C)C(C)C)N3C(=O)[C@]4(C(C)=O)O[C@]23[C@H]2C(=O)N(C)C(=O)[C@H]24)c1,-0.254
7,[N-]=[N+]=Nc1ccccc1[C@@H]1OC(c2ccc(OCCCO)cc2)=N[C@]1(CCS(=O)(=O)c1ccccc1)C(=O)NCc1ccccc1,1.06
8,C=CC[C@@]1(C(=O)NCCN2CCOCC2)N=C(c2ccc(OCCCO)cc2)O[C@@H]1c1ccccc1,0.726
9,COC(=O)C(CC#Cc1ccc2c(c1)[C@]1(C(=O)N2)[C@H](c2ccc(OCCO)cc2)N2[C@H](c3ccccc3)[C@H](c3ccccc3)OC(=O)[C@H]2[C@@H]1C(=O)O)C(=O)OC,0.765
10,COC(=O)c1ccc(OC)c(/C=C\CC(CCc2ccccc2)OC(C)=O)c1 (stereo not given),1.53
11,COCC1=C([C@H](O)CCc2ccccc2)[C@H](CO)[C@@H]2C(=O)N(C)C(=O)[C@@H]2C1,0.42
12,COc1cc(NN2C(C(O)c3ccc(I)cc3)C=CC3C(=O)N(C)C(=O)C32)cc(OC)c1OC (stereo not given),1.29
13,CC(C)N1C(=O)c2ccccc2[C@](C)(C(=O)O)[C@@H]1c1ccc(CO)cc1,0.532
14,NC(=O)NCC#Cc1ccc2c(c1)[C@]1(C(=O)N2)[C@H](c2ccc(O)cc2)N2[C@H](c3ccccc3)[C@H](c3ccccc3)OC(=O)[C@H]2[C@@H]1C(N)=O,0.286
15,CCCCC(CC)C(O)C1C=CC2C(=O)NC(=O)C2N1Nc1ccccn1 (stereo not given),1.33
16,COC(=O)[C@@]1(Cc2ccccc2)[C@H]2c3cc(C(=O)N4CCCC4)n(Cc4ccc(OC(F)(F)F)cc4)c3C[C@H]2CN1C(=O)c1ccccc1,1.08
17,C=C(COC)C(=O)CC[C@H](OC(=O)c1ccccc1-c1ccccc1C(=O)O)c1ccc(OCCO)cc1,1.1
